36 targets from the supplement of paper PMC12067093, “Discovery and optimisation of a covalent ligand for TRIM25 and its application to targeted protein ubiquitination” (Chemical Science, 2025) can be followed below.

Compound in the assay: Cc1cc(ccc1-c1ccccc1)C(=O)N1CCCN(CC1)C(=O)CCl [compound 10]
Nature of the assay: probe-labelled cysteine peptide fold change vs DMSO (competition) (log2 fold change); higher = less target engagement (more negative = stronger competition). The conditions noted are these: THP-1, incubation time: 4 h.

About 21,000 targets were measured; listed, in parts, are those with the largest changes and a random draw of the rest.
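Also: competitive profiling in live THP-1 cells: cysteine peptides tagged with an iodoacetamide desthiobiotin (IA-DTB) probe, intensity after compound treatment relative to DMSO-treated cells.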

Chain of UniProt Q9NVI1 (Q9NVI1 whole entry, looked up): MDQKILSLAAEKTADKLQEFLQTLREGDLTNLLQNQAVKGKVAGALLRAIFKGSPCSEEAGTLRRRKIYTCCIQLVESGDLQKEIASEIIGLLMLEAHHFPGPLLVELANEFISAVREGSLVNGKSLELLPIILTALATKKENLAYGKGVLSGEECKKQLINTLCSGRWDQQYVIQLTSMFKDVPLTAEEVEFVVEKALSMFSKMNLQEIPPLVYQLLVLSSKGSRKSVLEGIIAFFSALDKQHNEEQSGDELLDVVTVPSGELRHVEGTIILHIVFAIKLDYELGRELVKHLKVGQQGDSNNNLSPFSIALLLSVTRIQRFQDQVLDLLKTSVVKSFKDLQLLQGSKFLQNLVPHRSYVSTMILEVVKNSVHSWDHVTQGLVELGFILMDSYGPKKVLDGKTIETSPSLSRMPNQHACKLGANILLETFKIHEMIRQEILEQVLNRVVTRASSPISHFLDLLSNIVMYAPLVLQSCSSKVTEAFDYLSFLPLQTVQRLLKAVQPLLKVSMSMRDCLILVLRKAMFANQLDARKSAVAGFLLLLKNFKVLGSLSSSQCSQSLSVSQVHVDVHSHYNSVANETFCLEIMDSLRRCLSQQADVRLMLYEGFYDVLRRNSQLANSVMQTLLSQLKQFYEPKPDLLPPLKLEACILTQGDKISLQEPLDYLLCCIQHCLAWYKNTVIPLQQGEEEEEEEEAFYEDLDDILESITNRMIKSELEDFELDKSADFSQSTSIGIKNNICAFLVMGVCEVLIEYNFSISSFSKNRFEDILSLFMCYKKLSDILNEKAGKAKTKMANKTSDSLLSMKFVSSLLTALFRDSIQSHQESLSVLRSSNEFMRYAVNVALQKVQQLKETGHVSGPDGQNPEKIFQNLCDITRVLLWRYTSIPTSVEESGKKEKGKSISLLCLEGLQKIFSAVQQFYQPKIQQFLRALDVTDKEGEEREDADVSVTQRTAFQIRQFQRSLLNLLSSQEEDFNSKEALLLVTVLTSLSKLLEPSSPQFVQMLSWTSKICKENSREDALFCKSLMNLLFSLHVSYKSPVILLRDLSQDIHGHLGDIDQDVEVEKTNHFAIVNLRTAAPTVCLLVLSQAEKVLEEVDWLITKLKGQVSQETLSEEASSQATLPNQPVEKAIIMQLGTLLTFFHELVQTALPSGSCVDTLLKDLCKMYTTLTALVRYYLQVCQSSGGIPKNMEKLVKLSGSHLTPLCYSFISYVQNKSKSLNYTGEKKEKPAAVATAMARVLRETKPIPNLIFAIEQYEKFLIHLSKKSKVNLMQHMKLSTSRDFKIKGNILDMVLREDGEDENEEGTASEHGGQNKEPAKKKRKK
Chain of UniProt Q92889 (Q92889 whole entry, looked up): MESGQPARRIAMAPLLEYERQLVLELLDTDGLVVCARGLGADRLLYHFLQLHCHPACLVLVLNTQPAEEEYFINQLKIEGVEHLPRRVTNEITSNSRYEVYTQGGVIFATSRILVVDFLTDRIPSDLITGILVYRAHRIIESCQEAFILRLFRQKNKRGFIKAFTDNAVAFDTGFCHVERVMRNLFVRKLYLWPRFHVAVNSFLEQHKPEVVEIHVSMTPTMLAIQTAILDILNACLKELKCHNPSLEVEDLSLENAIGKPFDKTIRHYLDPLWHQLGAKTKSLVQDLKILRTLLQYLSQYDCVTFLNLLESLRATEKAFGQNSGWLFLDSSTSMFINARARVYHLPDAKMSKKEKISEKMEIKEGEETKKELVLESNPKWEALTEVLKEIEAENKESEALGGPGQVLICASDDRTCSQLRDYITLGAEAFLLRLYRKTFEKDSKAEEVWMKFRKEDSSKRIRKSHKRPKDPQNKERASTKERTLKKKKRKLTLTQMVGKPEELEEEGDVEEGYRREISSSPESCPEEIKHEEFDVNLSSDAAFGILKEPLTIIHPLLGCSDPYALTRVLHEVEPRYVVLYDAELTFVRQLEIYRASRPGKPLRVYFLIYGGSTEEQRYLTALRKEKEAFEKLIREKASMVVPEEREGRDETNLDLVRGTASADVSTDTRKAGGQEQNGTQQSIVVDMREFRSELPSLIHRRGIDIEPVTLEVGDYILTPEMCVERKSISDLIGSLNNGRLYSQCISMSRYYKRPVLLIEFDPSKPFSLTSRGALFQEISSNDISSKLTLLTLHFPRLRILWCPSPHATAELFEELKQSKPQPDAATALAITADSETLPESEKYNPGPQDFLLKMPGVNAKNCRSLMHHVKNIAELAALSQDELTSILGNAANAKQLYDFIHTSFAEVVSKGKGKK
Chain of UniProt P19447 (P19447 whole entry, looked up): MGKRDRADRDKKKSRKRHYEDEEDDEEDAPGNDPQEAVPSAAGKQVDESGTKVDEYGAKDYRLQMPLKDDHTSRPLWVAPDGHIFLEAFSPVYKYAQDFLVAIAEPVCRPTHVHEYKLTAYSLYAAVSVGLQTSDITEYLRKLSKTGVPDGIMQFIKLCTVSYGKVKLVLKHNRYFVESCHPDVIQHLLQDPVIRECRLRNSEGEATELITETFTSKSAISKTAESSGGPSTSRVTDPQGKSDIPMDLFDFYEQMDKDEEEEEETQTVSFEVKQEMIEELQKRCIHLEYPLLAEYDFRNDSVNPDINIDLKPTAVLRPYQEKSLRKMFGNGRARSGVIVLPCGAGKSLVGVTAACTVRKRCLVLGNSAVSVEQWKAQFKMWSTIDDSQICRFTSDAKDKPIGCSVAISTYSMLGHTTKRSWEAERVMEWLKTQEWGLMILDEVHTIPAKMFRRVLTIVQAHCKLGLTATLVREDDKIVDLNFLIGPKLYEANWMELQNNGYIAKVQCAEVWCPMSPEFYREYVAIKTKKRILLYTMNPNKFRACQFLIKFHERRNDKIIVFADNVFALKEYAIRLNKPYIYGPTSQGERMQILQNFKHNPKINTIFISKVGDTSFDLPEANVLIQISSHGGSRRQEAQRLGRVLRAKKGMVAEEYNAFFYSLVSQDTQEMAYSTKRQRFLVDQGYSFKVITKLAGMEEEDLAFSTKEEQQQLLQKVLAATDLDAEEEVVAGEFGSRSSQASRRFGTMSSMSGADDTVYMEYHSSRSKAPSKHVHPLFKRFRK
Chain of UniProt Q13409 (Q13409 whole entry, looked up): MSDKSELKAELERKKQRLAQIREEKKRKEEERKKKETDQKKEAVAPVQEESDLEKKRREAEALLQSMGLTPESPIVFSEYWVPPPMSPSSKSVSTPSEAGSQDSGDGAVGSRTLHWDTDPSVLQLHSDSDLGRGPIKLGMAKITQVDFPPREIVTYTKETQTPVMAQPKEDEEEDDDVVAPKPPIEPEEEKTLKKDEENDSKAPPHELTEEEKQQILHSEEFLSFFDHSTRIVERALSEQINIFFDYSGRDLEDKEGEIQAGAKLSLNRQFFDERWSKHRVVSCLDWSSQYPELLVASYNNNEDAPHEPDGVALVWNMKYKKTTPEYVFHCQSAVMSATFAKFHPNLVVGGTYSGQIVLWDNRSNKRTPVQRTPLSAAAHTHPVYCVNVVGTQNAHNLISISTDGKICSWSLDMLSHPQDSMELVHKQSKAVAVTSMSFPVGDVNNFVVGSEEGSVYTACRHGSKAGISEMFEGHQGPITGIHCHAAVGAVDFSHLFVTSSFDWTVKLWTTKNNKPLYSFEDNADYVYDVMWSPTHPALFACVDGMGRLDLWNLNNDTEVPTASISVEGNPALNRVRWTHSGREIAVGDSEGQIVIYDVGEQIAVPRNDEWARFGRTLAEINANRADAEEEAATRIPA
Chain of UniProt P17813 (P17813 whole entry, looked up): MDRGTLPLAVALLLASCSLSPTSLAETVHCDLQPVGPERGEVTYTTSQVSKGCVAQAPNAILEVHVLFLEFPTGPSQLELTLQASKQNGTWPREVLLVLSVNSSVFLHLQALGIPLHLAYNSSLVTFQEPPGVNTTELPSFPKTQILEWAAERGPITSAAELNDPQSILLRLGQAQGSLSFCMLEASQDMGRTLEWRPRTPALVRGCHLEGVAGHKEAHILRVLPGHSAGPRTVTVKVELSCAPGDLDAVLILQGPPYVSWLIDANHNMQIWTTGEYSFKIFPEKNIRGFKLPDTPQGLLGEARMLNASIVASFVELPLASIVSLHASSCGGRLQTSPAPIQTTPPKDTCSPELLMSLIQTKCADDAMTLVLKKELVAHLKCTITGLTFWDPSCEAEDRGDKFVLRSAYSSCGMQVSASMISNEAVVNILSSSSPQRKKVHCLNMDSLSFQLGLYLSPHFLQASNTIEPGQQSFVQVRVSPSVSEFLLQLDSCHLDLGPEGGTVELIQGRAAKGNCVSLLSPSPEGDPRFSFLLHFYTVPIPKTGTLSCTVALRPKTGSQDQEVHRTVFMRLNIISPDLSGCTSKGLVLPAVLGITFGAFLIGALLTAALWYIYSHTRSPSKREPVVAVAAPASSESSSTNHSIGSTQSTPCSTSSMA
Chain of UniProt P05198 (P05198 whole entry, looked up): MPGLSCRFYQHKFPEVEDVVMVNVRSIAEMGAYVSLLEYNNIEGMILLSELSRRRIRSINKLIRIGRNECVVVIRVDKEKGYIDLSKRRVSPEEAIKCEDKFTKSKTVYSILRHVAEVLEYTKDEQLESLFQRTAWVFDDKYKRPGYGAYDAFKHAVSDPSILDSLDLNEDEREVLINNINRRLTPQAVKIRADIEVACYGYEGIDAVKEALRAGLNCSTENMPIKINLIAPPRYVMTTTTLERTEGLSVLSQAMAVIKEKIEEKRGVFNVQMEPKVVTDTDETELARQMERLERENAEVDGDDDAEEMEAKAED
Chain of UniProt O95571 (O95571 whole entry, looked up): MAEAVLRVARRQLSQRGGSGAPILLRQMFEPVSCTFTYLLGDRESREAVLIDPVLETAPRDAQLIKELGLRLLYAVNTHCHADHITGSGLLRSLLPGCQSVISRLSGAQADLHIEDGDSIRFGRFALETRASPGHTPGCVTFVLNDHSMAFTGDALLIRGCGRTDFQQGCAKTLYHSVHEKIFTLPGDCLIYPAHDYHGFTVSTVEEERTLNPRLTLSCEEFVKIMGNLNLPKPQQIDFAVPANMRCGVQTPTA

As to “FAM98C_Q17RN3_340_REDGGPQCWGR (UniProt Q17RN3)”, the “probe-labelled cysteine peptide fold change” value (10 µM) was -0.342 and the “probe-labelled cysteine peptide fold change” value (50 µM) is -1.05.

For the target “EXOSC1_Q9Y3B2_73_ETESQLLPDVGAIVTCK (UniProt Q9Y3B2)”, the “probe-labelled cysteine peptide fold change” value was -0.0568 (10 µM) and 0.13 (50 µM).

On to “EDC4_Q6P2E9_976_LCTQLEGLQSTVTGHVER (UniProt Q6P2E9)”, for which the “probe-labelled cysteine peptide fold change” value was -0.0211 (10 µM) and 0.299 (50 µM).

As for “FAM208A_Q9UK61_149_ACLVHNELLEK (UniProt Q9UK61)”, the “probe-labelled cysteine peptide fold change” value (10 µM) was -0.2 and the “probe-labelled cysteine peptide fold change” value (50 µM) is -1.18.

“ENG_P17813_549_TGTLSCTVALRPK (UniProt P17813)”: the “probe-labelled cysteine peptide fold change” value (10 µM) was -0.142 and the “probe-labelled cysteine peptide fold change” value (50 µM) is -0.0378.

Take “ERCC4_Q92889_803_ILWCPSPHATAELFEELK (UniProt Q92889)”: the “probe-labelled cysteine peptide fold change” value was -0.169 (10 µM) and 0.181 (50 µM).

As for “EXOSC10_Q01780_555_IAEELPKEPQGIIACCNPVPPLVR (UniProt Q01780)”, the “probe-labelled cysteine peptide fold change” value was -0.144 (10 µM) and -1.17 (50 µM).

As to “ERLEC1_Q96DZ1_126_IESYWTYEVCHGK (UniProt Q96DZ1)”, the “probe-labelled cysteine peptide fold change” value reads like this: (10 µM) 0.192; (50 µM) 0.0829.

In the case of “DTX3L_Q8TDB6_219_DSCISPSEPETK (UniProt Q8TDB6)”, the “probe-labelled cysteine peptide fold change” value reads like this: (10 µM) -0.446; (50 µM) -0.672.

With “EIF2B1_Q14232_218_IGTNQMAVCAK (UniProt Q14232)”, the “probe-labelled cysteine peptide fold change” value by setting is: (10 µM) -0.148; (50 µM) -0.133.

In the case of “EZH2_Q15910_260_ELTEQQLPGALPPECTPNIDGPNAK (UniProt Q15910)”, the “probe-labelled cysteine peptide fold change” value (10 µM) was -0.164 and the “probe-labelled cysteine peptide fold change” value (50 µM) amounted to 0.256.

As for “FBXO22_Q8NEZ5_7_MEPVGCCGECR (UniProt Q8NEZ5)”, the “probe-labelled cysteine peptide fold change” value is, setting by setting: (10 µM) -0.235; (50 µM) 1.31.

As to “ETHE1_O95571_170_TDFQQGCAK (UniProt O95571)”, the “probe-labelled cysteine peptide fold change” value by setting is: (10 µM) -0.118; (50 µM) -1.3.

Turning to “EIF2S1_P05198_98_VSPEEAIKCEDK (UniProt P05198)”, the “probe-labelled cysteine peptide fold change” value (10 µM) is -0.267 and the “probe-labelled cysteine peptide fold change” value (50 µM) is -1.12.

For “EPRS_P07814_1076_KLGVENCYFPMFVSQSALEK (UniProt P07814)”, the “probe-labelled cysteine peptide fold change” value was 0.288 (10 µM) and 0.373 (50 µM).

With “FANCI_Q9NVI1_650_LEACILTQGDK (UniProt Q9NVI1)”, the “probe-labelled cysteine peptide fold change” value (10 µM) is -0.0611 and the “probe-labelled cysteine peptide fold change” value (50 µM) is -0.113.

Consider “EXOSC6_Q5RKV6_117_RAPPGGCEERELALALQEALEPAVR (UniProt Q5RKV6)”, for which the “probe-labelled cysteine peptide fold change” value is, setting by setting: (10 µM) -0.569; (50 µM) -1.04.

As to “DPH7_Q9BTV6_33_HLLACGTYQLR (UniProt Q9BTV6)”, the “probe-labelled cysteine peptide fold change” value by setting is: (10 µM) 0.0319; (50 µM) 0.078.

With “FAM122A_Q96E09_193_SQSPINCIRPSVLGPLK (UniProt Q96E09)”, the “probe-labelled cysteine peptide fold change” value is, setting by setting: (10 µM) -0.132; (50 µM) -0.161.

For “ELOVL5_Q9NYP7_61_NKQPFSCR (UniProt Q9NYP7)”, the “probe-labelled cysteine peptide fold change” value was -0.567 (10 µM) and -1.94 (50 µM).

Take “EIF3CL_B5ME19_572_TCAILCHIYHHALHSR<|>EIF3C_Q99613_571_TCAILCHIYHHALHSR (UniProt Q99613+B5ME19)”: the “probe-labelled cysteine peptide fold change” value reads like this: (10 µM) 0.0697; (50 µM) -0.279.

In the case of “FAM76B_Q5HYJ3_73_PCQYCNIIAAFIGTK (UniProt Q5HYJ3)”, the “probe-labelled cysteine peptide fold change” value (10 µM) is -0.188 and the “probe-labelled cysteine peptide fold change” value (50 µM) was 0.0361.

Consider “FBXO30_Q8TB52_90_VAEHLEMCPASVVCCTMEWNR (UniProt Q8TB52)”, for which the “probe-labelled cysteine peptide fold change” value is -0.103 (10 µM) and -0.0583 (50 µM).

Consider “FDFT1_P37268_6_CLGHPEEFYNLVR (UniProt P37268)”, for which the “probe-labelled cysteine peptide fold change” value is -0.238 (10 µM) and -0.749 (50 µM).

Turning to “EXOSC10_Q01780_327_SFLGLTCLMQISTR (UniProt Q01780)”, the “probe-labelled cysteine peptide fold change” value stood at 0.419 (10 µM) and 0.333 (50 µM).

“DUT_P33316-2_3_PCSEETPAISPSK (UniProt P33316)”: the “probe-labelled cysteine peptide fold change” value is -0.335 (10 µM) and -0.042 (50 µM).

With “DOCK10_Q96BY6_1310_TDNCEK (UniProt Q96BY6)”, the “probe-labelled cysteine peptide fold change” value reads like this: (10 µM) -0.105; (50 µM) -0.108.

Take “EFTUD2_Q15029_144+148_TCFVDCLIEQTHPEIR (UniProt Q15029)”: the “probe-labelled cysteine peptide fold change” value (10 µM) is -0.176 and the “probe-labelled cysteine peptide fold change” value (50 µM) is -0.0405.

As to “DYNC1I2_Q13409_331_TTPEYVFHCQSAVMSATFAK (UniProt Q13409)”, the “probe-labelled cysteine peptide fold change” value (10 µM) worked out at 0.091 and the “probe-labelled cysteine peptide fold change” value (50 µM) was 0.418.

As to “EEFSEC_P57772_442_LDADIHTNTCR (UniProt P57772)”, the “probe-labelled cysteine peptide fold change” value was -0.204 (10 µM) and -1.14 (50 µM).

As to “EPRS_P07814_660_NSKHEELMLGDPCLK (UniProt P07814)”, the “probe-labelled cysteine peptide fold change” value was -0.334 (10 µM) and -1.37 (50 µM).

Turning to “EFNB1_P98172_89+101_LYLVRPEQAAACSTVLDPNVLVTCNRPEQEIR (UniProt P98172)”, the “probe-labelled cysteine peptide fold change” value is -0.388 (10 µM) and -0.49 (50 µM).

Take “ERCC3_P19447_342_SGVIVLPCGAGK (UniProt P19447)”: the “probe-labelled cysteine peptide fold change” value is, setting by setting: (10 µM) -0.235; (50 µM) -1.63.

Consider “ERCC5_P28715_550_NETHAEVLEQQNELCPYESK (UniProt P28715)”, for which the “probe-labelled cysteine peptide fold change” value by setting is: (10 µM) -0.452; (50 µM) -0.364.

With “EPRS_P07814_92+105_LSSCDSFTSTINELNHCLSLR (UniProt P07814)”, the “probe-labelled cysteine peptide fold change” value by setting is: (10 µM) 0.0532; (50 µM) -0.00186.

Take “ELAVL1_Q15717_13_SNGYEDHMAEDCR (UniProt Q15717)”: the “probe-labelled cysteine peptide fold change” value was determined as 0.863 (10 µM) and 1.62 (50 µM).
